A selection: hits, their analogues and other compounds. The true share with any hit is near 3.1%.
Casp6 inh – human caspase-6 inhibitors, primary screen, biochemical, VEID-R110 fluorescence, single point, set 2. 0.53% of 350,000 active. inhibition, % at 12.5 µM. AID 686996, 2013. purified caspase-6, Z-VEID-R110 cleavage fluorescence;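 active means mean inhibition across replicates at least about 35%, with every replicate also reaching that limit, limit read from the data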;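 further: 0% = median of neutral control wells and 100% = no fluorescence left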
SIRT5 inh – SIRT5 desuccinylase inhibitors, primary screen, biochemical, fluorescence imaging, single point, set 5 | NAD-dependent protein deacylase sirtuin-5, mitochondrial (Homo sapiens), Q9NXA8 | Purified SirT5, succinyl-peptide AMC, trypsin-coupled fluorescence | inhibition, % at 15 µM | 1.1% of 330,000 active | AID 652115, 2013; in the data active means inhibition above about 15%
Target sequence (Q9NXA8 whole entry, looked up): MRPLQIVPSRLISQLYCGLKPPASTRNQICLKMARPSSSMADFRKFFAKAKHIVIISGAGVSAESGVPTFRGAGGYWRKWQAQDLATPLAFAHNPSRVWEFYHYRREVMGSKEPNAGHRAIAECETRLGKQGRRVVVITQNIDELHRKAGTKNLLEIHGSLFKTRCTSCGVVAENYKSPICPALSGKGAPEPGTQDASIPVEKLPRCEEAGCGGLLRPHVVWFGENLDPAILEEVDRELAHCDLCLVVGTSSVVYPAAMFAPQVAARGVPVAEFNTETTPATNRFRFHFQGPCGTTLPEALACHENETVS
FGF22 binding – binders of human FGF22 protein, primary screen, FGF22 synaptogenesis inhibitor project, biophysical, thermal shift, single point; Fibroblast growth factor 22 (Homo sapiens), Q9HCT0; activity (Tm shift, normalised), % at 9.99 µM; 1.5% of 340,000 active; recombinant FGF22 thermal shift, SYPRO orange fluorescence; percent of sucrose octasulfate shift, DMSO zero; AID 651658, 2012;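 active means mean Tm shift, scaled 0 neutral to 100 positive control, at about 1.3% or above, every replicate too, limit read from the data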
Target sequence (Q9HCT0 whole entry, looked up): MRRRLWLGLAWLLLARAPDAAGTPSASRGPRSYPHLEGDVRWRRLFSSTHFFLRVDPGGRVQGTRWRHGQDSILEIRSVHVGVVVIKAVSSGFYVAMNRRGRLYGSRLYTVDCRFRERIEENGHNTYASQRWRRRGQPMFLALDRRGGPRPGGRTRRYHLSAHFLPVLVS
ERAP1 HTS inh – human ERAP1 aminopeptidase inhibitors, primary screen, biochemical, single point, plate reader; Endoplasmic reticulum aminopeptidase 1 (Homo sapiens), Q9NZ08; recombinant ERAP1, Leu-AMC fluorescence, 60 min; inhibition, % at 10.7 µM; 0.15% of 340,000 active;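 active means mean replicate inhibition of at least 30%, or all replicates individually reaching that 30% level; inactive means mean below 30% and not every replicate reaching it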;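 further: 0% = neutral control wells and 100% = L-leucinethiol positive control wells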
The depositor's hits bear a star.

For CNC(=S)N/N=C/c1ccc(-c2cccc(C(=O)O)c2)o1 the results were Casp6 inh 10.9, FGF22 binding 0.2 and ERAP1 HTS inh -1.7.
Screening C[C@H]1CN([C@@H](C)CO)C(=O)Cc2cc(NC(=O)CCCN(C)C)ccc2O[C@@H]1CN(C)S(=O)(=O)c1ccccc1 returned Casp6 inh -2.9, SIRT5 inh -1.7, FGF22 binding 0.1 and ERAP1 HTS inh -1.3.
For C[C@@H]1CN([C@@H](C)CO)C(=O)c2cc(C3=CCCC3)cnc2O[C@H]1CN(C)C(=O)c1ccncc1 the results were Casp6 inh 1.1, SIRT5 inh 2.4, FGF22 binding -0.2 and ERAP1 HTS inh -0.2.
For CCC(=O)N1CC2(C1)[C@H](c1ccccc1)[C@H](CO)N2Cc1ccccc1OC the results were Casp6 inh -0.4, SIRT5 inh 22.7*, FGF22 binding -0.1 and ERAP1 HTS inh 0.1.
CSc1ccc(/C=C(\C(=O)O)c2ccc(S(=O)(=O)N3CCCC3)s2)cc1 was read as Casp6 inh 45.5*, SIRT5 inh 3.7, FGF22 binding 0.4 and ERAP1 HTS inh -0.7.
O=C(COC(=O)c1ccc([N+](=O)[O-])s1)NC(=O)NCc1ccccc1 was read as Casp6 inh 43.7*, SIRT5 inh -4.6, FGF22 binding 43.1* and ERAP1 HTS inh 0.3.
Screening COC(=O)C[C@@H]1CC[C@H]2[C@@H](COc3ccc(NS(=O)(=O)c4ccccc4Cl)cc3C(=O)N2C)O1 returned Casp6 inh -4.1, SIRT5 inh 0.0, FGF22 binding -0.1 and ERAP1 HTS inh -1.8.
Screening C[C@H]1CN([C@@H](C)CO)S(=O)(=O)c2ccc(C#Cc3ccccc3)cc2O[C@@H]1CN(C)S(=O)(=O)c1cn(C)cn1 returned Casp6 inh -0.2, SIRT5 inh 0.2, FGF22 binding -0.7 and ERAP1 HTS inh 1.2.
CC(=O)N1c2ccc(S(=O)(=O)NCC3CCC(C(=O)NC4CCC(C)CC4)CC3)cc2CC1C (stereo not given) was read as Casp6 inh -0.9, SIRT5 inh -2.9, FGF22 binding -0.1 and ERAP1 HTS inh -2.9.
COc1ccc(N2CCN(C(=O)[C@@H](NC(=O)c3ccccc3Cl)C(C)C)CC2)cc1 was read as Casp6 inh -0.8, SIRT5 inh 16.4*, FGF22 binding -0.3 and ERAP1 HTS inh -2.9.
`CCCNC(=S)N1CCN(c2nc(C)nc3sc4c(c23)CCCC4)CC1` gave Casp6 inh 2.5, SIRT5 inh -2.4, FGF22 binding 43.0* and ERAP1 HTS inh 2.4.
C[C@@H]1CCCCO[C@H](CN(C)C(=O)Nc2ccc(C(F)(F)F)cc2)[C@@H](C)CN([C@H](C)CO)C(=O)c2cc(NS(=O)(=O)c3cn(C)cn3)ccc2O1 was read as Casp6 inh -1.3, SIRT5 inh -1.1, FGF22 binding 1.5* and ERAP1 HTS inh -0.1.
Screening Cc1ccc(S(=O)(=O)N(C)C[C@@H]2OCCCC[C@@H](C)Oc3ccc(NS(=O)(=O)c4ccccc4)cc3C(=O)N([C@@H](C)CO)C[C@H]2C)cc1 returned Casp6 inh -2.8, SIRT5 inh 18.6*, FGF22 binding -0.8 and ERAP1 HTS inh 2.2.
Screening CCC(=O)N1[C@@H](CO)[C@@H](c2ccccc2)C12CN(C(=O)Nc1cccc(OC)c1)C2 returned Casp6 inh -1.7, SIRT5 inh 6.0, FGF22 binding -0.1 and ERAP1 HTS inh -0.6.
`CN(C)CCCNS(=O)(=O)c1ccc(NC2CCCCCC2)c([N+](=O)[O-])c1` gave Casp6 inh -12.6, SIRT5 inh 28.7*, FGF22 binding 42.4 and ERAP1 HTS inh 4.7.
`C[C@H]1CCCCO[C@@H](CN(C)Cc2ccc(C(F)(F)F)cc2)[C@@H](C)CN([C@@H](C)CO)C(=O)c2cc(NS(=O)(=O)c3ccc(F)cc3)ccc2O1` gave Casp6 inh 0.7, SIRT5 inh 20.4*, FGF22 binding -1.2 and ERAP1 HTS inh 1.2.
`C[C@@H]1CN([C@H](C)CO)S(=O)(=O)c2ccc(-c3cccc(F)c3)cc2O[C@@H]1CN(C)S(=O)(=O)c1ccc(F)cc1` gave Casp6 inh 1.1, SIRT5 inh 20.0*, FGF22 binding 0.0 and ERAP1 HTS inh -0.1.
`CCCCC[C@@H](C)N1C[C@H](COCc2ccccc2)Oc2cc(N3CCC[C@@H]3CO)ccc2S1(=O)=O` gave Casp6 inh -0.9, SIRT5 inh 26.5*, FGF22 binding 0.8 and ERAP1 HTS inh 3.2.
Screening COc1ccc(C(=O)NCC(=O)N2CCCCC2)cc1OC returned Casp6 inh 5.0, SIRT5 inh -2.8, FGF22 binding 0.1 and ERAP1 HTS inh -1.2.
Screening C[C@H](CO)N1C[C@H](C)[C@H](CN(C)C)Oc2ccc(NC(=O)CCN3CCOCC3)cc2C1=O returned Casp6 inh 0.3, SIRT5 inh -5.3, FGF22 binding 0.0 and ERAP1 HTS inh -0.3.
Screening C[C@H](CO)N1C[C@H](C)[C@H](CN(C)Cc2ccc3c(c2)OCO3)Oc2c(NS(C)(=O)=O)cccc2C1=O returned Casp6 inh 1.9, SIRT5 inh -1.6, FGF22 binding -0.4 and ERAP1 HTS inh 0.4.
Screening NC(=O)c1ccc(NC(=O)COC(=O)CCC(=O)c2ccc(Cl)cc2)cc1 returned Casp6 inh -2.4, SIRT5 inh -5.8, FGF22 binding 43.3* and ERAP1 HTS inh -0.7.
For C[C@H](O)C#Cc1cnc2c(c1)C(=O)N([C@@H](C)CO)C[C@H](C)[C@H](CN(C)Cc1cccc(F)c1)O2 the results were Casp6 inh -1.1, SIRT5 inh -0.8, FGF22 binding -0.1 and ERAP1 HTS inh -3.0.
For O=C1NC(Cc2ccc(O)cc2)c2nc3cc(F)c(F)cc3c(=O)n2-c2cc3ccccc3cc21 (stereo not given) the results were Casp6 inh 1.1 and FGF22 binding -0.2.
Screening C[C@@H]1CN([C@H](C)CO)C(=O)c2cccc(NS(=O)(=O)c3ccc(F)cc3)c2O[C@@H]1CN(C)C(=O)Nc1cccc2ccccc12 returned Casp6 inh 7.9, SIRT5 inh 0.4, FGF22 binding -0.1 and ERAP1 HTS inh 0.5.
Screening Cc1ccc(SCC(=O)Nc2cc([N+](=O)[O-])ccc2O)cc1 returned Casp6 inh 0.4, SIRT5 inh 3.1, FGF22 binding 42.9* and ERAP1 HTS inh 1.3.
For N#C[C@@H]1[C@H](c2ccccc2C2=CCCCC2)[C@H](CO)N1C(=O)Nc1ccccc1F the results were Casp6 inh 1.5, SIRT5 inh 0.6, FGF22 binding -0.6 and ERAP1 HTS inh -4.0.

Screens (PubChem BioAssay)
